Test [1] can be described thus: NCI Yeast Anticancer Drug Screen. Data for the rad50 strain (AID 155).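 Also: 0% = growth of vehicle-only cultures of the same strain.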 As to conditions: S. cerevisiae rad50 strain growth inhibition; at 50.0 µM; hits give high values. The gist of the method:
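DNA repair mutant yeast, compound exposure, growth read-out; inhibition is taken relative to vehicle.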

The nature of test [2]: NCI Yeast Anticancer Drug Screen. Data for the mec2-1 strain (AID 157). As to conditions: S. cerevisiae mec2-1 strain, at 50.0 µM, hits give high values. The gist of the method:
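mec2-1 yeast strain, carrying an alteration in DNA damage repair or cell cycle control, was exposed to compounds; growth inhibition was measured relative to vehicle-treated controls.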

The nature of test [3]: NCI Yeast Anticancer Drug Screen. Data for the sgs1 mgt1 strain (AID 161).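 Also: 0% = growth of cultures given vehicle only.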 Conditions: S. cerevisiae sgs1 mgt1 strain, at 50.0 µM, hits give high values. A digest of the protocol:
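Growth of a repair-deficient yeast mutant was monitored after compound treatment and expressed as inhibition relative to vehicle-treated cultures.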

A short description of test [4]: NCI Yeast Anticancer Drug Screen. Data for the cln2 rad14 strain (AID 165).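 Also: 0% = growth equal to vehicle treated cultures.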 As to conditions: S. cerevisiae cln2 rad14 strain, at 50.0 µM, hits give high values. The gist of the method: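 Yeast carrying cln2 and rad14 alterations (cell cycle control and DNA damage repair) were exposed to compounds. Growth inhibition was measured against vehicle-treated controls.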

A short description of test [5]: NCI Yeast Anticancer Drug Screen. Data for the bub3 strain (AID 167). Conditions: S. cerevisiae bub3 mutant strain, at 50.0 µM, hits give high values. The gist of the method: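 In this screen, a yeast mutant lacking normal mitotic checkpoint function is challenged with compound. Relative growth versus vehicle gives the inhibition value.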
Test [6] in a line: NCI Yeast Anticancer Drug Screen. Data for the mlh1 rad18 strain (AID 175). As to conditions: S. cerevisiae mlh1 rad18 strain growth inhibition; at 50.0 µM; hits give high values. The gist of the method:
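Growth inhibition of the yeast strain was measured after compound exposure and expressed relative to vehicle-treated controls. The strain carries defined defects in DNA damage repair.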

About 79,000 compounds went through this panel and 15% of them were active in at least one assay; those are over-represented in the sample as a whole. Values without a mark were called inactive. The source made the active and inactive calls. Rule as the data show it: active = growth inhibition above about 70%; inactive = the rest.

As to `Cc1ccc2c(c1)C(=O)C1(C2)Cc2ccc(C)cc2C1=O`, the growth inhibition in test [1] is -53%; in test [2] it was -45.9%; in test [3], 4.05%; in test [4] it was -3.45%; in test [5] it was 5.45%; in test [6], -24.9%.
For the compound `O=S(=O)(c1ccccc1)N1CCCN(S(=O)(=O)c2ccccc2)CC1`, the growth inhibition in test [1] is -11.9%; in test [2], -0.45%; in test [3], 2.15%; in test [4] it was 3.1%; in test [5], 3.35%; in test [6], 0.7%.
In the case of `CCCc1nnnn1C12CC3CC(CC(C3)C1)C2`, the growth inhibition in test [1] is 30.6%; in test [2], 18.8%; in test [3] it was 2.15%; in test [4] it was 2.2%; in test [5], 18.3%; in test [6] it was 28.1%.
For the compound `CN(C)c1nc2[nH]ncc2c(=O)[nH]1`, the growth inhibition in test [1] was 11.6%; in test [2], 1.25%; in test [3], 5.7%; in test [4], -10.1%; in test [5] it was 0.5%; in test [6] it was 0.8%.
In the case of `O=C(NCc1ccccc1)c1cc(Cl)ccc1O`, the growth inhibition in test [1] is -20.3%; in test [2], -7.1%; in test [3], -7.65%; in test [4], -37.4%; in test [5] it was 0.95%; in test [6], 5.35%.
In the case of `NCc1c(C(N)=O)ncn1Cc1ccccc1`, the growth inhibition in test [1] is -0.95%; in test [2], -3.75%; in test [3], 5%; in test [4] it was -4.15%; in test [5], 7.4%; in test [6], -6.05%.
Take `C/C=C\CCCCC`: the growth inhibition in test [1] was 13.8%; in test [2] it was 9.4%; in test [3] it was 15.4%; in test [4] it was 24.1%; in test [5], 34.6%; in test [6] it was 10.9%.
With `CC1=C(C(c2ccccc2)c2ccccc2)C(=O)c2ccccc2C1=O`, the growth inhibition is -3.35% in test [1]; -6.5% in test [2]; 1.45% in test [3]; 1.5% in test [4]; -31.8% in test [5]; -0.7% in test [6].
As to `Cn1ncc2c(=O)[nH]c(N)nc21`, the growth inhibition was 6.65% in test [1]; 31.2% in test [2]; -19.6% in test [3]; 1.2% in test [4]; -3.15% in test [5]; -5.85% in test [6].
Take `[O-][n+]1cscc1-c1nc2ccccc2[nH]1`: the growth inhibition in test [1] was 7.45%; in test [2] it was -13.2%; in test [3], -2.95%; in test [4], 10.2%; in test [5] it was -7.8%; in test [6] it was -7.5%.
In the case of `CC1(C)C2CCC(C2)C1/C=C1/SC(=S)NC1=O` (stereo not given), the growth inhibition in test [1] was -6.2%; in test [2], -1.55%; in test [3] it was 1.55%; in test [4] it was 49%; in test [5], 17.8%; in test [6], 2.85%.
Turning to `O=C(NNC(=O)c1ccc(Cl)cc1Cl)c1ccccc1`, the growth inhibition is -13.8% in test [1]; 0.2% in test [2]; -4.75% in test [3]; -9.9% in test [4]; -9.2% in test [5]; -7.8% in test [6].
For `COc1cc2c(c(OC)c1OC)-c1ccc(SC)c(=O)cc1[C@@H](NC(=O)C(F)(F)F)CC2`, the growth inhibition in test [1] is 11.1%; in test [2] it was -53.7%; in test [3] it was -18.1%; in test [4], -13.8%; in test [5], -12.7%; in test [6], -4.75%.
In the case of `CCCCC(ON=C(C)C)C(=O)OC` (stereo not given), the growth inhibition in test [1] was 19.3%; in test [2], 31.6%; in test [3], -10.2%; in test [4], 12.1%; in test [5], 1.25%; in test [6] it was 24.4%.
As to `O=C(O)Cc1cccc2c(=O)cc(Cc3ccccc3)oc12`, the growth inhibition in test [1] is -13.8%; in test [2], -16.6%; in test [3] it was -11.5%; in test [4], 6.6%; in test [5] it was 20.1%; in test [6] it was -15%.
For the compound `CCOC1(c2ccccc2)OC(=O)c2ccccc21` (stereo not given), the growth inhibition in test [1] was 18.9%; in test [2], 3.15%; in test [3] it was 9.8%; in test [4] it was 16.7%; in test [5] it was 2.4%; in test [6], 11.7%.
For the compound `NC(C(=O)O)C(C(F)(F)F)C(F)(F)F` (stereo not given), the growth inhibition in test [1] was 0.95%; in test [2] it was -15.2%; in test [3] it was 4.5%; in test [4], 1.55%; in test [5], -15.7%; in test [6], 6.5%.
For the compound `Cc1cccc(C(C)(C)C)c1NC(=O)C(=O)C(C(=O)/C=C\c1ccccc1)C1OC(=O)c2ccccc21` (stereo not given), the growth inhibition in test [1] was 7.4%; in test [2], -4.95%; in test [3], 12.3%; in test [4] it was 30.4%; in test [5], 13.8%; in test [6], 6.1%.
With `COc1cc2c(c(OC)c1OC)-c1ccc(OC)c(=O)cc1C(NC(=O)c1ccc(N=[N+]=[N-])cc1)CC2` (stereo not given), the growth inhibition in test [1] is 51.4%; in test [2], 74.8% (active); in test [3] it was 8.5%; in test [4] it was -4.7%; in test [5] it was -4.6%; in test [6] it was 87.3% (active).
For the compound `O=P(O)(O)Oc1ccc(NCCO)cc1`, the growth inhibition in test [1] is -9.5%; in test [2], -5%; in test [3], 3.3%; in test [4], 17.4%; in test [5] it was 7.55%; in test [6] it was -13.9%.

The values above are taken from PubChem BioAssay (NCI).
